# Measured values as given in PubChem BioAssay (NCI).
# This is part of a sample that, as a whole, favours compounds with a hit. Of some 83,000 tested, about 20% had one in any assay.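 Method: cells in 96-well plates; compound added at one concentration; 48 h incubation; percent growth measured; values under 10 scored active.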 Activity calls are given as the source filed them.
# Test system: MDA-MB-468 breast
# Assay: NCI-60 one-dose screen, 48 h (100 = growth as untreated, 0 = no growth, -100 = all killed)
# Conditions: 10 µM unless noted
row,Compound,growth
1,COCCNC1=C(Cl)C(=O)c2ccccc2C1=O,76.8% (inactive)
2,CSc1cc(SC)ncn1,108% (inactive)
3,CN(C)c1cccc2c(S(=O)(=O)Nc3cccc(-c4csc(NC(=O)CCCCCN5CCN(CCO)CC5)n4)c3)cccc12,79.3% (inactive)
4,CCN(CC)c1ccc(/C=N/NC(=O)c2ccc(NS(C)(=O)=O)cc2)cc1,20.2% (inactive)
5,Nc1ncnc2c1C(c1ccc([N+](=O)[O-])cc1)c1sc3c(F)cccc3c1O2 (stereo not given),-15% (active)
6,CCOC(=O)NNc1nncc2ccccc12,105% (inactive)
7,O=C(O)c1ccc(-c2nn(-c3ccc(C(=O)O)cc3)cc2/C=N/Nc2c(F)c(F)cc(F)c2F)cc1,117% (inactive)
8,Fc1cc2[nH]ncc2c2c3c(c(-c4cn[nH]c4)nc12)CCCC3,-22.4% (active)
9,C#CCNCCN1C(=O)c2ccc3c4c(ccc(c24)C1=O)C(=O)N(CCNCC#C)C3=O,17.1% (inactive)
10,Cc1ccncc1C(=O)O,101% (inactive)
11,CN1C(=O)CNC(=O)[C@H](NC(=O)c2nc3ccccc3cc2O)CSSC[C@H]1C(=O)NCCCc1nc2ccccc2cc1O,22.3% (inactive)
12,COC(=O)C1(C)Cc2cc(OC(C)=O)c(OC(C)=O)cc2N1 (stereo not given),-3.93% (active)
13,CCCNNC(=O)/C=C/c1ccc(CNCCc2c(C)[nH]c3ccccc23)cc1,32.8% [2.5 µM] (inactive)
14,C#Cc1cc(OC)c(C(=O)Nc2ccc(F)cc2C(=O)Nc2cccc(S(=O)(=O)C(F)(F)F)c2)cn1,-31.3% (active)
15,O=C(Nc1ccc(Oc2cccc(Cl)c2)c(Cl)c1)c1cccnc1,-9.21% (active)
16,O=C1NN(C(=O)c2ccccc2)C(c2ccc(Cl)c(Cl)c2)=C/C1=C\c1ccc([N+](=O)[O-])cc1,84.2% (inactive)
17,CCN(CC)Cc1cc(Nc2c3ccc(Cl)cc3nc3c(C)cccc23)ccc1O,-67% (active)
18,COc1ccc(S(=O)(=O)Nc2cc(/C=C\c3cc(OC)c(OC)c(OC)c3)cc(OC)c2OC)cc1,19.5% (inactive)
19,COc1c(C(NC(=O)c2ccccc2)c2sccc2C)cc(Cl)c2cccnc12 (stereo not given),102% (inactive)
20,N#Cc1ccc(N2Cc3ccccc3OC3=C2C(=O)c2c(O)ccc(O)c2C3=O)cc1,-18.8% (active)

row,Compound,growth
1,COc1ccc(/C=N/NC(=O)c2c(N)nn(C)c2Nc2ccccc2)cc1Oc1ccccc1,66.6% (inactive)
2,COc1cc(OC)c(/C=C/c2c3ccccc3cc[n+]2C)c(OC)c1,-26.5% (active)
3,O=C(CCCCNC(=O)c1cc(=O)c(O)co1)Nc1ccccc1,35% (inactive)
4,c1ccc(-c2cn3c(ccc4ccccc43)n2)cc1,30.6% (inactive)
5,C=CCn1c(SCC(=O)Nc2ccc(C(=O)/C=C/c3cc(OC)c(OC)c(OC)c3)cc2)nnc1-c1cc(-c2ccc(Cl)cc2)nc2ccccc12,108% (inactive)
6,FC(F)(F)c1ccc(/C=N/Nc2nnc3n2N=C(c2ccc(Cl)cc2)CS3)cc1,74.3% (inactive)
7,CN(C)CCCN1c2ccccc2CCc2ccccc21,39.6% (inactive)
8,CC(c1ccccc1)N(C)C (stereo not given),86% (inactive)
9,CN1CCN(Cc2ccc(NC(=O)c3ccc(C#N)c(C#Cc4cnc(N)c5ncccc45)c3)cc2C(F)(F)F)CC1,98% (inactive)
10,O=C(N/N=C/C[C@@H]1[C@@H](/C=C/[C@@H](O)COc2cccc(Cl)c2)[C@H](O)C[C@@H]1O)c1ccncc1,97.9% (inactive)
11,CCOC(=O)C(=O)C(C(=O)OCC)c1ccccc1 (stereo not given),111% (inactive)
12,c1ccc(-c2nn[nH]n2)c(-c2ccc(CN3CCN(c4nsc5ccccc45)CC3)cc2)c1,75.8% (inactive)
13,COc1ccc(/C=C/C(=C/c2c(O)[nH]c3cc(Br)ccc23)N=O)cc1,114% (inactive)
14,Cc1c(C(=O)CCl)c(=O)n(-c2ccccc2)n1C,-19.1% (active)
15,C#C[C@]1(O)CC[C@H]2[C@@H]3CC=C4c5sc(Nc6ccc(C)cn6)nc5CC[C@]4(C)[C@H]3CC[C@@]21C,-23.1% (active)
16,COC(=O)c1ccc(Cn2ccc(=O)[nH]c2=O)cc1,104% (inactive)
17,CC/C=C1/C(=O)C=C[C@@H]1C/C=C\CCCC(=O)O,73.5% (inactive)
18,O=C(C(Br)Br)C(Br)C(Br)c1ccccc1 (stereo not given),9.8% (active)
19,Clc1ccc(N/N=c2/oc3ccccc3cc2-c2cc3ccccc3[nH]2)cc1,59.8% (inactive)
20,NS(=O)(=O)c1ccc(Cn2c(SCC(=O)N/N=C/c3ccccc3O)nc3ccccc3c2=O)cc1,52% (inactive)
